Test results: PubChem BioAssay (EPA / NIEHS)
Values joined by “and” are separate entries in the source; they are usually repeats but may differ in a detail not shown here. Equal values may be shown once. The source holds several records for some structures; these can differ, active in one and inactive in another. Active and inactive are the calls of the source. How the source made its calls: active means hit-call score of the fitted dose curve at least 0.9, where 1 is the maximum; inactive means score below 0.9.

How the values were obtained:
[1] = read-out: Human Leukocyte Antigen - DR isotype (HLADR), HLA-DRA (gene 3122); experiment: BSK_CASM3C_HLADR: BioMAP Diversity Plus: CASM3C Assay for Human Leukocyte Antigen - DR isotype (HLADR) Biomarker Activity (AID 2283043); conditions: primary human coronary artery smooth muscle cells; actives raise or lower the signal;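 further: cell-surface HLA-DR protein level quantified by ELISA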
[2] = read-out: Macrophage colony-stimulating factor (MCSF), CSF1 (gene 1435); experiment: BSK_CASM3C_MCSF: BioMAP Diversity Plus: CASM3C Assay for Macrophage colony-stimulating factor (MCSF) Biomarker Activity (AID 2283044); conditions: primary human coronary artery smooth muscle cells; actives raise or lower the signal;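 further: M-CSF protein amount quantified by ELISA after 24 h exposure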
[3] = read-out: Low-density lipoprotein receptor (LDLR), LDLR (gene 3949); experiment: BSK_CASM3C_LDLR: BioMAP Diversity Plus: CASM3C Assay for Low-density lipoprotein receptor (LDLR) Biomarker Activity (AID 2283045); conditions: primary human coronary artery smooth muscle cells; actives raise or lower the signal;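 further: LDLR protein level on the cell surface quantified by ELISA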
[4] = read-out: Monocyte Chemoattractant Protein-1 (MCP1), CCL2 (gene 6347); experiment: BSK_CASM3C_MCP1: BioMAP Diversity Plus: CASM3C Assay for Monocyte Chemoattractant Protein-1 (MCP1) Biomarker Activity (AID 2283046); conditions: primary human coronary artery smooth muscle cells; actives raise or lower the signal;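 further: MCP-1 level quantified by ELISA 24 h after dosing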
[5] = BSK_CASM3C_Proliferation: Cell Proliferation Assessment in the BioMAP Diversity Plus: CASM3C Assay (AID 2283047); conditions: primary human coronary artery smooth muscle cells;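 further: sulforhodamine B total protein stain as relative cell number at 560 nm; sub-confluent cells exposed 48 h before staining; fitted both ways against DMSO so gain or loss of cell number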
[6] = read-out: Monokine induced gamma interferon (MIG), CXCL9 (gene 4283); experiment: BSK_CASM3C_MIG: BioMAP Diversity Plus: CASM3C Assay for Monokine induced gamma interferon (MIG) Biomarker Activity (AID 2283048); conditions: primary human coronary artery smooth muscle cells; actives raise or lower the signal;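 further: MIG protein level measured by ELISA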
[7] = read-out: serum amyloid A (SAA), SAA1 (gene 6288); experiment: BSK_CASM3C_SAA: BioMAP Diversity Plus: CASM3C Assay for serum amyloid A (SAA) Biomarker Activity (AID 2283049); conditions: primary human coronary artery smooth muscle cells; actives raise or lower the signal;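 further: SAA protein level quantified by ELISA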
[8] = BSK_CASM3C_SRB: Viability Assessment in the BioMAP Diversity Plus: CASM3C Assay (AID 2283050); conditions: primary human coronary artery smooth muscle cells;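 further: total protein by SRB staining as cytotoxicity measure in parallel cultures; cells exposed to compound for 24 h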
[9] = read-out: Thrombomodulin, THBD (gene 7056); experiment: BSK_CASM3C_Thrombomodulin: BioMAP Diversity Plus: CASM3C Assay for Thrombomodulin Biomarker Activity (AID 2283051); conditions: primary human coronary artery smooth muscle cells; actives raise or lower the signal;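 further: thrombomodulin protein level measured by ELISA 24 h after dosing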
[10] = read-out: Tissue Factor, F3 (gene 2152); experiment: BSK_CASM3C_TissueFactor: BioMAP Diversity Plus: CASM3C Assay for Tissue Factor Biomarker Activity (AID 2283052); conditions: primary human coronary artery smooth muscle cells; actives raise or lower the signal;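 further: cell surface tissue factor protein level read by ELISA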

Measured: AC50

C=COC(=O)C(C)(C)CCCCCC
active: [1] 35.9 µM | [2] 32 µM | [4] 20 µM | [5] 37.8 µM | [6] 32.6 µM | [8] 31.9 µM | [10] 20 µM
inactive: [3] | [7] | [9]

Oc1c(Cl)cc(Cl)cc1Sc1cc(Cl)cc(Cl)c1O
inactive: [3] | [4] | [7] | [10]
active: [1] 9.1 µM and 7.2 µM | [2] 12.6 µM and 11.8 µM | [5] 15.8 µM and 12.1 µM | [6] 20.2 µM and 26.6 µM | [7] 20 µM | [8] 17.1 µM | [9] 12.8 µM and 12.6 µM

Cc1cccc2c1ccc1ccccc12
inactive: all assays above

O=S(=O)(O)C(F)(F)C(F)(F)C(F)(F)C(F)(F)C(F)(F)C(F)(F)C(F)(F)C(F)(F)C(F)(F)C(F)(F)F
active: [2] 13.3 µM | [6] 8.66 µM | [7] 13.3 µM and 20.4 µM | [9] 13.3 µM
inactive: [1] | [2] | [3] | [4] | [5] | [6] | [8] | [9] | [10]

Cc1ccc(C(=O)c2ccccc2)cc1
active: [1] 3.97 µM
inactive: all other assays above

Oc1ccc(Cc2ccccc2O)cc1
inactive: [1] | [2] | [3] | [4] | [5] | [6] | [7] | [8] | [9] | [10]
active: [1] 10.8 µM

C=CC(=O)OCCC(F)(F)C(F)(F)C(F)(F)C(F)(F)C(F)(F)C(F)(F)C(F)(F)C(F)(F)F
inactive: all assays above

CC(=O)Nc1ccc(O)cc1
inactive: all assays above

CCCCC(CC)C(=O)OCCOCCOCCOCCOC(=O)C(CC)CCCC (centres undefined)
inactive: all assays above

O=P(O)(O)CCC(F)(F)C(F)(F)C(F)(F)C(F)(F)C(F)(F)C(F)(F)C(F)(F)C(F)(F)F
inactive: [1] | [2] | [3] | [4] | [5] | [6] | [7] | [8] | [9] | [10]
active: [5] 9.07 µM

CCCCC=O
inactive: all assays above

CN(CCO)S(=O)(=O)C(F)(F)C(F)(F)C(F)(F)C(F)(F)C(F)(F)C(F)(F)C(F)(F)C(F)(F)F
inactive: [1] | [2] | [3] | [4] | [5] | [6] | [7] | [8] | [9] | [10]
active: [6] 0.0293 µM

C=CC(=C)CC/C=C(\C)CCC=C(C)C
inactive: all assays above

Cc1ccc(N=Nc2c(O)ccc3ccccc23)c(C)c1
active: [9] 8.07 µM
inactive: all other assays above

Cc1[nH]nc2c1N=C(c1ccccc1Cl)c1cc([N+](=O)[O-])ccc1N2
active: [1] 8.7 µM | [2] 0.581 µM | [5] 0.807 µM | [6] 7.47 µM | [7] 0.641 µM
inactive: all other assays above

CCCCCCCCCCCCCCCCCC[N+](C)(C)Cc1ccccc1
active: [1] 3.45 µM | [2] 5.5 µM | [3] 6.53 µM | [4] 5.29 µM | [5] 2.74 µM | [6] 15.4 µM | [7] 2.72 µM | [8] 2.75 µM | [9] 2.56 µM | [10] 0.296 µM

CCOC(=O)CN[C@@H](C(=O)N1CC[C@H]1C(=O)NCc1ccc(/C(N)=N/O)cc1)C1CCCCC1
inactive: all assays above

CN(Cc1cnc2nc(N)nc(N)c2n1)c1ccc(C(=O)N[C@@H](CCC(=O)O)C(=O)O)cc1
inactive: all assays above

CC1=NN(c2ccccc2)C(=O)C1
active: [9] 9.62 µM
inactive: all other assays above

CC[N+](CC)(CC)Cc1ccccc1
inactive: all assays above

CCCCC(CC)C(=O)O (centres undefined)
inactive: all assays above

O=C(O)C(F)(F)OC(F)(F)C(F)(F)OC(F)(F)C(F)(F)OC(F)(F)C(F)(F)C(F)(F)C(F)(F)F
inactive: [1] | [2] | [4] | [6] | [7] | [9] | [10]
active: [2] 48.1 µM | [3] 46.1 µM and 55.2 µM | [5] 51.1 µM and 56.6 µM | [7] 43.5 µM | [8] 55.1 µM and 45.3 µM

O=C1NS(=O)(=O)c2ccccc21
inactive: all assays above

O=C(NCc1ncc(C(F)(F)F)cc1Cl)c1c(Cl)cccc1Cl
inactive: all assays above

O=C(CC(=O)C(F)(F)C(F)(F)C(F)(F)F)c1cccs1
active: [1] 47.3 µM and 50.5 µM | [2] 45.2 µM and 48.9 µM | [3] 40.2 µM and 32.8 µM | [4] 45.5 µM and 45.9 µM | [5] 30 µM and 24.6 µM | [6] 42 µM and 50.2 µM | [7] 41.2 µM and 43.4 µM | [8] 45.6 µM and 44.6 µM | [9] 54.4 µM
inactive: [9] | [10]

OCC(CO)(CBr)CBr
inactive: all assays above

CS(=O)(=O)c1ccc([C@@H](CC2CCCC2)C(=O)Nc2cnccn2)cc1Cl
active: [5] 26.9 µM
inactive: all other assays above

O=P(O)(O)CCC(F)(F)C(F)(F)C(F)(F)C(F)(F)C(F)(F)C(F)(F)F
inactive: all assays above

CCCCCCCCCCCC
inactive: all assays above

CC(C)(C)c1ccc(O)c(O)c1
active: [9] 20 µM
not listed: [5]
inactive: all other assays above

O=C(NO)c1ccccc1
active: [2] 2.51 µM
inactive: all other assays above

C=CC(C)(CCC=C(C)C)OC(C)=O (centres undefined)
inactive: [3] | [6] | [9] | [10]
active: [1] 32 µM | [2] 35.8 µM | [4] 26.6 µM | [5] 30.6 µM | [7] 28.7 µM | [8] 32.6 µM

CN(C)CCOC(c1ccccc1)c1ccccc1
not listed: [2]
inactive: all other assays above

O=C1OC2(c3ccccc31)c1cc(I)c(O)c(I)c1Oc1c2cc(I)c(O)c1I
active: [2] 3.7 µM | [4] 6.12 µM | [9] 2.38 µM
inactive: all other assays above

NC(=NCCCCCCN=C(N)/N=C(\N)Nc1ccc(Cl)cc1)/N=C(\N)Nc1ccc(Cl)cc1
active: [1] 6.06 µM | [2] 7.55 µM | [3] 5.55 µM | [5] 4.91 µM | [6] 13.2 µM | [7] 5.67 µM | [8] 4.9 µM | [9] 4.64 µM | [10] 2.1 µM

CCC(C)c1ccccc1O (centres undefined)
inactive: all assays above

O=C1c2ccc(O)c(O)c2C(=O)c2c(O)ccc(O)c21
active: [5] 0.0041 µM
inactive: all other assays above

CCCCCCCCCCCCOS(=O)(=O)O
not listed: [4] | [7]
inactive: all other assays above

CCCCc1oc2ccccc2c1C(=O)c1cc(I)c(OCCN(CC)CC)c(I)c1
active: [1] 5.94 µM | [2] 22 µM | [3] 27.2 µM | [4] 25.1 µM | [5] 8.1 µM | [6] 24 µM | [7] 12.4 µM | [8] 18.9 µM | [9] 27.9 µM | [10] 24 µM

O=C(O)CCC(F)(F)C(F)(F)C(F)(F)C(F)(F)C(F)(F)F
inactive: all assays above

N=C(N)c1ccc(OCCCCCOc2ccc(C(=N)N)cc2)cc1
active: [1] 17.5 µM | [2] 15 µM | [5] 12.4 µM
inactive: all other assays above

CCCCCc1ccc(O)cc1
active: [1] 12.8 µM | [2] 14.6 µM | [3] 10.4 µM | [4] 14 µM | [5] 11.6 µM | [6] 15.4 µM | [7] 12.7 µM | [8] 15.9 µM | [9] 34 µM | [10] 12 µM

COc1cccc(O)c1
inactive: all assays above

CCCCCCCCCCCCCCC
inactive: all assays above

CN(C)c1ccc(C(=C2C=CC(=[N+](C)C)C=C2)c2ccccc2)cc1
active: [1] 0.0392 µM | [2] 0.825 µM | [3] 0.0323 µM | [4] 0.0615 µM | [5] 0.553 µM | [6] 1.17 µM | [7] 0.0168 µM | [8] 0.296 µM | [9] 0.758 µM | [10] 0.0195 µM

O=C(O)CCC(F)(F)C(F)(F)C(F)(F)C(F)(F)C(F)(F)C(F)(F)F
inactive: all assays above

Oc1cc2ccccc2cc1O
inactive: all assays above

COC1=CC(=O)C[C@@H](C)[C@]12Oc1c(Cl)c(OC)cc(OC)c1C2=O
active: [4] 4.25 µM | [5] 7.06 µM | [10] 2.12 µM
inactive: all other assays above

O=C(CCCN1CCC(O)(c2ccc(Cl)cc2)CC1)c1ccc(F)cc1
active: [3] 9.2 µM | [5] 20 µM
inactive: all other assays above

OCC(F)(F)C(F)(F)C(F)(F)C(F)(F)C(F)(F)C(F)(F)C(F)(F)C(F)(F)C(F)(F)C(F)(F)C(F)(F)F
inactive: all assays above

O=C(c1ccccc1)c1ccccc1
inactive: all assays above

C[C@]12CC[C@@H]3c4ccc(O)cc4CC[C@H]3[C@@H]1C[C@@H](O)[C@@H]2O
active: [2] 8.12 µM
inactive: all other assays above

OCCN1CN(CCO)CN(CCO)C1
active: [2] 5 µM | [3] 0.17 µM | [8] 20 µM
inactive: all other assays above

COc1cc(OC)nc(NC(=O)NS(=O)(=O)Nc2ccccc2C(=O)N(C)C)n1
inactive: all assays above

COCN(COC)c1nc(N(COC)COC)nc(N(COC)COC)n1
inactive: all assays above

Clc1ccc(Nc2nnc(Cc3ccncc3)c3ccccc23)cc1
active: [5] 3.48 µM | [7] 0.507 µM | [10] 8.4 µM
not listed: [6]
inactive: all other assays above
